This experiment addresses AMP-activated protein kinase, AMPK (Homo sapiens) (UniProt P54646+O43741+P54619+Q9UGJ0+Q9Y478+Q13131+Q9UGI9). Kind of experiment: AMP-dependent Kinase enzyme assay. An in vitro enzyme assay that detects ADP turnover that is directly proportional to AMPK activity. This uses naive AMPK that is activated during the assay with MK-8722. Also on record: scale not given: direction of the effect not stated beside the values. To be noted: 30 µM. Format: functional.
As to `O=C(NCc1nncn1C1CC1)c1ccccc1OCC1CC1`, the Percent Effect is 1.41%.

Regarding `Cc1ccc(Br)cc1C(=O)Nc1cc(C(N)=O)n(C)c1`, the Percent Effect came out at 0.519%.

For the compound `Cc1cc(C(=O)N2CC[C@](C)(O)[C@H](C)C2)c(C)n1C`, the Percent Effect was -6.41%.

For the compound `CC(=O)Nc1ccc(Oc2cc(C)nc(C3CCCNC3)c2)cc1` (stereo not given), the Percent Effect is -6.11%.

As for `CC(=O)Nn1ccc2c(nnc3c(-c4ccccc4)cnn32)c1=O`, the Percent Effect is 12.7%.

For `Nc1nc(CC(=O)N2CCCC(CCc3cccc(F)c3)C2)cc(=O)[nH]1` (stereo not given), the Percent Effect is -9.77%.

Turning to `O=C(c1cncc(NCC2COc3ccccc3C2)n1)N1CCCC1` (stereo not given), the Percent Effect is 8.04%.

Take `CC1CCN(c2ccc(C(=O)N3CCCC3c3nncn3C)cn2)CC1` (stereo not given): the Percent Effect is -4.84%.

Turning to `Cc1nccn1CCN1C(=O)CC2(CCCC2)CC1=O`, the Percent Effect was determined as 8.33%.

As to `COc1cc(COCC2CCN(Cc3ccccn3)CC2)cc(OC)c1`, the Percent Effect was -0.77%.

As to `Cc1nonc1CN1CC[C@@](O)(C2CCC2)[C@H](C)C1`, the Percent Effect was -1.54%.

For `CN(Cc1n[nH]c2c1CCC2)C(=O)c1cc(-c2cccn2C)n[nH]1`, the Percent Effect was -16.6%.

As to `Cc1ccc(CNc2ccn(CCC(N)=O)n2)c(Br)c1`, the Percent Effect came out at 1.48%.

For `CN1CC(C(=O)NCCc2ccc3c(c2)OCO3)CC1=O` (stereo not given), the Percent Effect came to 3.69%.

As for `CN1CCCCC1(C)C(=O)N1CCC(c2ccccn2)CC1` (stereo not given), the Percent Effect is -3.58%.

With `CCCN1CCC(CC(=O)NCc2cc(O)ncn2)CC1`, the Percent Effect was -4.63%.

As to `CN(C)CC1(O)CCCN(C(=O)CCn2cc(Cl)cn2)C1` (stereo not given), the Percent Effect is 4.94%.

In the case of `CNS(=O)(=O)CC(=O)N(C1CCCC1)C1CC1`, the Percent Effect was -3.58%.

Regarding `CCN(CC(=O)N(C)C)C(=O)c1ccc(-c2nc(C)cs2)cc1`, the Percent Effect was determined as 8.68%.

On to `CCn1c(C2CCN(C(=O)c3ccc4sc(C)nc4c3)CC2)n[nH]c1=O`, for which the Percent Effect was -0.0637%.

As for `CC(C)[C@@H]1CN(Cc2cnc3c(S(C)(=O)=O)cnn3c2)C[C@H]1N(C)C`, the Percent Effect was -8.81%.

On to `Cc1ccc(C(C(=O)NC(C)(C)CN2CCCC2)N(C)C)cc1` (stereo not given), for which the Percent Effect is -22.5%.

Consider `COc1cc2c(cc1OC)CN(C(=O)NCC1CCCO1)CC2` (stereo not given), for which the Percent Effect was -8.87%.

On to `CC(c1ncc(-c2ccccc2)o1)N1CCN(C(=O)C(C)(C)C)CC1` (stereo not given), for which the Percent Effect was 12.7%.

As for `CN(Cc1ncnn1C1Cc2ccccc2C1)C1CCS(=O)(=O)C1` (stereo not given), the Percent Effect is 1.61%.

On to `Cc1cc(C)n(CCN2CCC(N(C)Cc3noc(C4CC4)n3)C2)n1` (stereo not given), for which the Percent Effect amounted to 3.34%.

`O=C(NC1CCCN(Cc2c(F)cccc2F)C1)c1cnccn1` (stereo not given): the Percent Effect was determined as 6.06%.

`CN1CCOC(CNCC(=O)NCCCc2ccccc2)C1` (stereo not given): the Percent Effect was -10%.

`CC(C)(NCCCOc1ccc(C#N)cc1)c1nccs1`: the Percent Effect came out at 3.77%.

For the compound `Cc1csc(CCNC(=O)N2CCC(n3cccc3)CC2)n1`, the Percent Effect is -3.41%.

In the case of `COC1CCCOC12CCN(C(=O)NCCc1cccs1)CC2` (stereo not given), the Percent Effect turned out to be 4.16%.

As for `CC(C)N(Cc1ccccn1)C(=O)CCOc1cccc(F)c1`, the Percent Effect is -0.803%.

Consider `CSCCC(NC(=O)C1CC1)C(=O)N(C)Cc1ccsc1` (stereo not given), for which the Percent Effect was -0.745%.

Consider `Cc1ccnc(C2CCN(CCCOc3ccccc3F)C2)n1` (stereo not given), for which the Percent Effect amounted to 6.41%.

Turning to `CCN(CC)C(=O)CS(=O)(=O)c1cc(OC)c(OC)cc1C`, the Percent Effect turned out to be 3.6%.

On to `COc1ncccc1C(=O)NCCn1nc(C)ccc1=O`, for which the Percent Effect is -4.66%.

For `Cc1cc(NC(=O)CN2CCN(C3CCCC3)C(=O)C2)nn1C`, the Percent Effect was determined as 8.93%.

For `O=C(c1cc(C2CC2)nc2onc(-c3ccccc3)c12)N1CCOCC1`, the Percent Effect is 4.72%.

Take `CN(C)C(=O)c1cncnc1-c1ccc(CNC(=O)C2CCCO2)cc1` (stereo not given): the Percent Effect is -0.401%.

As for `COCCNC(=O)c1cnc(C)nc1C`, the Percent Effect stood at 3.33%.

The values above are taken from ChEMBL document CHEMBL3988442, “University of Dundee, Small-Polar-MMV Screening Library” (2021).
